Source: PubChem BioAssay (NCATS)
Inconclusive results are not listed. Where a call stands in place of a potency, no number is given. The source made the active and inactive calls. Calls come from the whole dose curve; as a rule, active = well fitted curve in the direction sought with a large enough effect; inconclusive = small, poorly fitted or top-dose-only effect, or another doubt; inactive = no such curve, though single readings can be large; an effect the other way counts as inactive or inconclusive.

Key:
[1] = biological target: N-terminal Xaa-Pro-Lys N-methyltransferase 1 (Homo sapiens) (UniProt Q9BV86); experiment: qHTS Assay for Inhibitors of N-terminal methyltransferase 1 (NTMT1): LOPAC validation of the NTMT1 SAHH-coupled ThioGlo3 Assay (AID 1347143);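 note: SAH from peptide methylation measured as thiol fluorescence via SAHH coupling and ThioGlo3; nearly all actives have a fitted effect of over 70% in size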; note: potency is the fitted concentration of half-maximal effect
Sequence of N-terminal Xaa-Pro-Lys N-methyltransferase 1 (Homo sapiens) (Q9BV86 whole entry, looked up): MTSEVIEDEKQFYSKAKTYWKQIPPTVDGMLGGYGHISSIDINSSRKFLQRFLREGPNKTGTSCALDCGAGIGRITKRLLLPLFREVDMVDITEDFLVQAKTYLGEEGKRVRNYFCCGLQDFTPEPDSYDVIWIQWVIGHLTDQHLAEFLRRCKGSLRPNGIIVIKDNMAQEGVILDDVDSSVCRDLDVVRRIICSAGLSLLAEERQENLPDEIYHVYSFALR
In short: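 Recombinant human NTMT1 (125nM) was pre-incubated 1 min at room temperature with compounds over a concentration range, then a mix of 100uM SAM, 10uM SAHH and 15uM ThioGlo3 (concentrations in added reagent) was added. ThioGlo3 fluorescence (ex 340/em 450nm) after 30 min was normalized to the initial reading.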

[2] = tested on: Zika virus NS2B-NS3 protease (unlinked); experiment: Optimization of GU AMC qHTS for Zika virus inhibitors: Unlinked NS2B-NS3 protease assay (AID 1347151); note: nearly all actives have a fitted effect of over 80% in size; note: potency is the fitted concentration of half-maximal effect
In short: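 Unlinked protease (25 nM final); buffer 10 mM Tris-HCl pH 8.0 + 0.01% Tween 20; AMC substrate; 15 min RT, dark; Δfluorescence normalized to no-inhibitor/no-enzyme controls; 4-parameter Hill fit.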

[3] = tested on: Zika virus NS2B-NS3 protease; experiment: Primary screen GU AMC qHTS for Zika virus inhibitors (AID 1347154); note: nearly all actives have a fitted effect of over 70% in size
In short: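 Unlinked Zika NS2B hydrophilic domain–NS3 protease complex at 25 nM in 10 mM Tris-HCl pH 8.0, 0.01% Tween 20, with an AMC peptide substrate. Fluorescence change (340/450 nm) over 15 min at room temperature, normalized to controls, fitted to 4-parameter Hill.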

SMILES	Potency [1]	Potency [2]	Potency [3]
N#C/C(=C/c1ccc(O)c(O)c1)C(N)=S	44.7 µM (active)	–	–
CC(N)[C@H](O)c1ccc(O)c(O)c1 (some centres undefined)	50.1 µM (active)	–	–
NC(=O)CI	20 µM (active)	–	–
COc1ccc2c(c1O)-c1cccc3c1[C@@H](C2)N(C)CC3	56.2 µM (active)	29.9 µM (active)	–
C[C@H](N)CN1CCc2ccc(Br)cc21	inactive	inactive	–
COc1ccc2c(c1)C13CCCCC1C(C2)N(C)CC3 (centres undefined)	inactive	inactive	–
C[C@H]1C2Cc3ccc(O)cc3[C@@]1(C)CCN2CC1CC1	inactive	inactive	–
O=[N+]([O-])c1cc(O)c(O)c([N+](=O)[O-])c1	44.7 µM (active)	–	–
C#CCN[C@H](C)Cc1ccccc1	inactive	inactive	–
CCN1C[C@@]2(COC)C3[C@@H](OC)C4[C@H]1C3([C@@H]1C[C@@]3(O)[C@H](OC(=O)c5ccccc5)[C@@H]1[C@]4(OC(C)=O)[C@@H](O)[C@@H]3OC)[C@H](OC)C[C@H]2O	inactive	–	–
CCCN1CCc2cccc3c2[C@H]1Cc1ccc(O)c(O)c1-3	15.8 µM (active)	29.9 µM (active)	–
CN1CC[C@@]2(C)c3cc(O)ccc3N(C)C12 (some centres undefined)	44.7 µM (active)	–	–
NC(CCCCCP(=O)(O)O)C(=O)O (centres undefined)	inactive	inactive	–
NC(=O)COc1c(F)cc(SCCNS(=O)(=O)c2ccccc2)cc1F	inactive	–	–
CC12NC(Cc3ccccc31)c1ccccc12 (centres undefined)	inactive	inactive	–
N[C@@]1(C(=O)O)CC[C@@H](C(=O)O)C1	inactive	inactive	–
C[C@@H]1O[C@@H](O[C@H]2C[C@@H](O)[C@]3(CO)[C@@H]4C(CC[C@]3(O)C2)[C@@]2(O)CC[C@H]([C@@H]3COC(=O)C3)[C@@]2(C)C[C@H]4O)[C@H](O)[C@H](O)[C@H]1O (some centres undefined)	inactive	inactive	–
CNc1ccc2oc(C[C@H]3O[C@@]4(CC[C@H]3C)O[C@H]([C@H](C)C(=O)c3ccc[nH]3)[C@H](C)C[C@H]4C)nc2c1C(=O)O	56.2 µM (active)	23.8 µM (active)	–
C[N+]1(C)CCN(c2ccccc2)CC1	28.2 µM (active)	inactive	inactive
CN1CCc2cccc(Cl)c2CC1	inactive	inactive	–
Clc1cc(I)cc(Cl)c1NC1=NCCN1	inactive	inactive	–
NCC(O)c1cc(O)c(O)cc1F (centres undefined)	56.2 µM (active)	inactive	–
CCCN1CC[C@@H]2c3cc(O)ccc3CC[C@@H]21	inactive	inactive	–
OC1CCCCC1N1CCC(c2ccccc2)CC1 (centres undefined)	inactive	inactive	–
CCCN1CCC[C@@H](c2cccc(O)c2)C1	inactive	inactive	–
